Common to all, as to conditions: treatment time: 24 h
Assay [1] concerns A549-ACTB-RAB5A. The assay is described as follows: lowest phenotypically active concentration; higher = less potent. A digest of the protocol:
(§1)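 Two criteria together defined phenotypic activity: deviation and reproducibility. Deviation meant ≥3 of 4 wells beyond the 95th percentile of Euclidean distances in solvent control wells, and reproducibility meant a median replicate Pearson correlation above the 95th percentile of non-replicates. Wells had been treated for 24 h at 0.3, 1, 3 or 9 µM in fifteen gene-edited A549, HepG2 and WPMY1 reporter lines before live imaging.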

In assay [2] the test system is A549-GM130-SQSTM1. The description is as above. The method, boiled down: as §1
The subject of assay [3] is A549-TP53BP1-CLTA. The assay is described as above. A digest of the protocol:
as §1

Assay [4] concerns A549-TUBA1B-RELA. Described as above. A digest of the protocol:
as §1

In assay [5] the test system is HepG2-TP53BP1-CLTA. The description is as above. The method, boiled down:
as §1

Assay [6] has as its system A549-ACTB-RAB5A. The assay is described as follows: phenotypically active (imaging signature differs from DMSO and reproducible) at any of 0.3-9 uM (binary (1 = active, 0 = inactive)); higher = active. A digest of the protocol:
as §1

In another assay the test system is A549-CANX-COX4. Described as above. A digest of the protocol:
as §1

Assay [7] has as its system A549-GM130-SQSTM1. The description is as above. A digest of the protocol:
as §1

In assay [8] the test system is A549-TP53BP1-CLTA. Described as above. The method, boiled down:
as §1

Assay [9] relates to A549-TUBA1B-RELA. The description is as above. A digest of the protocol: as §1
The next assay has as its system HepG2-ACTB-RAB5A. Described as above. A digest of the protocol:
as §1

For a further assay, the system named is HepG2-CANX-COX4. The assay is described as above. The method, boiled down: as §1
For the next assay, the system named is HepG2-GM130-SQSTM1. Described as above. A digest of the protocol:
as §1

Assay [10] deals with HepG2-TP53BP1-CLTA. The assay is described as above. The method, boiled down: as §1
The test system of a further assay is HepG2-TUBA1B-RELA. The assay is described as above. A digest of the protocol: as §1
Another assay relates to WPMY1-ACTB-RAB5A. Described as above. The method, boiled down: as §1
A further assay has as its system WPMY1-CANX-COX4. The description is as above. The method, boiled down:
as §1

The subject of another assay is WPMY1-GM130-SQSTM1. The assay is described as above. A digest of the protocol:
as §1

For another assay, the system named is WPMY1-TP53BP1-CLTA. Described as above. A digest of the protocol: as §1
For the next assay, the system named is WPMY1-TUBA1B-RELA. The assay is described as above. The method, boiled down: as §1

Where a name gives a salt, the structure may show the parent alone.

`CC(C)[C@@]1(NC(=O)[C@@H]2C[C@@H]3c4cccc5[nH]cc(c45)C[C@H]3N(C)C2)O[C@@]2(O)[C@@H]3CCCN3C(=O)[C@H](Cc3ccccc3)N2C1=O` [Dihydroergocristine mesylate]: the “lowest phenotypically active concentration” value with A549-ACTB-RAB5A [1], in the assay with A549-GM130-SQSTM1 [2], in the assay on A549-TP53BP1-CLTA [3], in the assay on A549-TUBA1B-RELA [4] and in the assay on HepG2-TP53BP1-CLTA [5] was 9 µM each time. In addition, the phenotypically active in the assay with A549-ACTB-RAB5A [6], in the assay with A549-CANX-COX4, in the assay on A549-GM130-SQSTM1 [7], with A549-TP53BP1-CLTA [8], in the assay with A549-TUBA1B-RELA [9] and in the assay with HepG2-ACTB-RAB5A was 1 (active) throughout. The phenotypically active in the assay on HepG2-CANX-COX4, in the assay with HepG2-GM130-SQSTM1, in the assay on HepG2-TP53BP1-CLTA [10], with HepG2-TUBA1B-RELA, in the assay on WPMY1-ACTB-RAB5A and in the assay on WPMY1-CANX-COX4 was 1 (active) throughout. For the same compound, the phenotypically active with WPMY1-GM130-SQSTM1, in the assay with WPMY1-TP53BP1-CLTA and with WPMY1-TUBA1B-RELA was 1 (active) throughout.
In the case of `O=C(Nc1ccncc1)C(=O)c1cn(Cc2ccc(Cl)cc2)c2ccccc12` [Indibulin], the “lowest phenotypically active concentration” value in the assay on A549-ACTB-RAB5A [1] is at most 0.3 µM; in the assay with A549-GM130-SQSTM1 [2] it was at most 0.3 µM; with A549-TP53BP1-CLTA [3], 3 µM; in the assay with A549-TUBA1B-RELA [4], at most 0.3 µM; in the assay on HepG2-TP53BP1-CLTA [5] it was 1 µM. In addition, the phenotypically active was 1 (active) in the assay on A549-ACTB-RAB5A [6]; 0 (inactive) with A549-CANX-COX4; 1 (active) with A549-GM130-SQSTM1 [7]; 1 (active) in the assay with A549-TP53BP1-CLTA [8]; 1 (active) with A549-TUBA1B-RELA [9]; 1 (active) in the assay with HepG2-ACTB-RAB5A. For the same compound, the phenotypically active in the assay on HepG2-CANX-COX4, in the assay with HepG2-GM130-SQSTM1, in the assay with HepG2-TP53BP1-CLTA [10], in the assay with HepG2-TUBA1B-RELA, in the assay with WPMY1-ACTB-RAB5A and with WPMY1-CANX-COX4 was 1 (active) throughout. The phenotypically active in the assay on WPMY1-GM130-SQSTM1, with WPMY1-TP53BP1-CLTA and in the assay on WPMY1-TUBA1B-RELA was 1 (active) in each case.
Turning to `N#CC(C#N)=NNc1ccc(OC(F)(F)F)cc1`, the “lowest phenotypically active concentration” value in the assay with A549-ACTB-RAB5A [1] was found to be 9 µM; with A549-GM130-SQSTM1 [2], 3 µM; with A549-TP53BP1-CLTA [3], 9 µM; with A549-TUBA1B-RELA [4], 3 µM; in the assay on HepG2-TP53BP1-CLTA [5] it was 9 µM. In addition, the phenotypically active with A549-ACTB-RAB5A [6], in the assay on A549-CANX-COX4, with A549-GM130-SQSTM1 [7], with A549-TP53BP1-CLTA [8], in the assay on A549-TUBA1B-RELA [9] and in the assay with HepG2-ACTB-RAB5A was 1 (active) each time. For the same compound, the phenotypically active with HepG2-CANX-COX4, in the assay with HepG2-GM130-SQSTM1, in the assay with HepG2-TP53BP1-CLTA [10], with HepG2-TUBA1B-RELA, in the assay with WPMY1-ACTB-RAB5A and with WPMY1-CANX-COX4 was 1 (active) each time. Moreover, the phenotypically active with WPMY1-GM130-SQSTM1, with WPMY1-TP53BP1-CLTA and in the assay with WPMY1-TUBA1B-RELA was 1 (active) in each case.
Turning to `CCN1CCN(C(=O)Cc2ccc(Nc3ncc(F)c(Nc4ccc(C(=O)Nc5ccccc5Cl)cc4)n3)cc2)CC1`, the “lowest phenotypically active concentration” value with A549-ACTB-RAB5A [1] was 1 µM; with A549-GM130-SQSTM1 [2] it was 1 µM; with A549-TP53BP1-CLTA [3], 1 µM; with A549-TUBA1B-RELA [4] it was 1 µM; with HepG2-TP53BP1-CLTA [5], at most 0.3 µM. Besides, the phenotypically active in the assay with A549-ACTB-RAB5A [6], with A549-CANX-COX4, in the assay with A549-GM130-SQSTM1 [7], in the assay with A549-TP53BP1-CLTA [8], with A549-TUBA1B-RELA [9] and with HepG2-ACTB-RAB5A was 1 (active) each time. In addition, the phenotypically active is 1 (active) in the assay on HepG2-CANX-COX4; 1 (active) in the assay on HepG2-GM130-SQSTM1; 1 (active) in the assay on HepG2-TP53BP1-CLTA [10]; 1 (active) in the assay on HepG2-TUBA1B-RELA; 1 (active) with WPMY1-ACTB-RAB5A; 0 (inactive) with WPMY1-CANX-COX4. Also, the phenotypically active in the assay on WPMY1-GM130-SQSTM1 was 0 (inactive); in the assay on WPMY1-TP53BP1-CLTA, 1 (active); in the assay with WPMY1-TUBA1B-RELA it was 1 (active).
In the case of `O=C1NC(=O)c2c1c1c3ccccc3n3c1c1c2c2ccccc2n1C1CCC3O1`, the “lowest phenotypically active concentration” value with A549-ACTB-RAB5A [1] is at most 0.3 µM; with A549-GM130-SQSTM1 [2], at most 0.3 µM; in the assay with A549-TUBA1B-RELA [4] it was at most 0.3 µM; in the assay with HepG2-TP53BP1-CLTA [5] it was 9 µM. The phenotypically active in the assay with A549-ACTB-RAB5A [6] is 1 (active); with A549-CANX-COX4, 0 (inactive); with A549-GM130-SQSTM1 [7] it was 1 (active); with A549-TP53BP1-CLTA [8], 0 (inactive); in the assay with A549-TUBA1B-RELA [9], 1 (active); in the assay with HepG2-ACTB-RAB5A, 0 (inactive). The phenotypically active with HepG2-CANX-COX4 was 0 (inactive); in the assay with HepG2-GM130-SQSTM1 it was 0 (inactive); in the assay with HepG2-TP53BP1-CLTA [10] it was 1 (active); in the assay on HepG2-TUBA1B-RELA it was 0 (inactive); in the assay on WPMY1-ACTB-RAB5A, 1 (active); in the assay with WPMY1-CANX-COX4, 1 (active). The phenotypically active in the assay on WPMY1-GM130-SQSTM1 is 1 (active); with WPMY1-TP53BP1-CLTA, 1 (active); in the assay on WPMY1-TUBA1B-RELA it was 0 (inactive).

These data come from the supplement of paper PMC7411054.
